# PLK1 kinase inh = inhibitors of human PLK1 kinase; P53350; recombinant PLK1 kinase, TR-FRET peptide phosphorylation; 97,000 compounds, 0.53% hits; inhibition, % at 10 µM;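 active means inhibition of 50% or more in the single-concentration screen; inactive means inhibition below 50%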;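 further: 0% = DMSO max control and 100% = H-89 dihydrochloride min control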
# CYP2C19 act = cytochrome P450 2C19 (human) activation; activation factor at 5 µM; 96,000 tested, under 10 active; recombinant CYP2C19, luciferin-H EGE luminescence; hits give high values; 0 = fully inhibited enzyme, 1 = untreated enzyme; AID 1025;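 active means activation factor of at least 2 at 5 µM in the primary screen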;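 further: 0 = wells with 2.5 mM tranylcypromine and 1 = vehicle-only wells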
# CYP2C9 inh = blocks human cytochrome P450 2C9 | 96,000 compounds, 20% hits | CYP2C9 Supersomes, luciferin-H conversion, luminescence | inhibition, % at 5 µM | P11712;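 active means blocking of liver enzyme CYP2C9 beyond about 50% at 5 µM, limit read from the data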
# Target sequence (P11712 whole entry, looked up): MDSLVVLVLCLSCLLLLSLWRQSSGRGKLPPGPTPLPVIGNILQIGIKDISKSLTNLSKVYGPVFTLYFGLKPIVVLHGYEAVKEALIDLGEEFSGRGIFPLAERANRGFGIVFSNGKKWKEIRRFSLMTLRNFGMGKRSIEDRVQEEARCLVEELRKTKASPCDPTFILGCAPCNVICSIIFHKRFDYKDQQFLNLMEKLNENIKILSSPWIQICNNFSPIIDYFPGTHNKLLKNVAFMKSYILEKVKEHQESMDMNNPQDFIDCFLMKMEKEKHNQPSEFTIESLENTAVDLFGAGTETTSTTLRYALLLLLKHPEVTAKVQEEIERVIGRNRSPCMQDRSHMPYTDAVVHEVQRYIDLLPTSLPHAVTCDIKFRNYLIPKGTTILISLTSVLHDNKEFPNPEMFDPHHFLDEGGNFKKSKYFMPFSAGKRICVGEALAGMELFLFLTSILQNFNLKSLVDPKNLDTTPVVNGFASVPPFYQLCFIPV
# CYP2C9 act = increases human cytochrome P450 2C9 activity. P11712. recombinant CYP2C9, luciferin-H conversion, luminescence; hits give high values; factor 1 = untreated enzyme, 0 = blocked. activation factor at 5 µM. 96,000 compounds, 1.4% hits;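 active means activation factor of 2 or more for CYP2C9 at a 5 µM dose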;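 further: 0 = sulfaphenazole-blocked wells and 1 = vehicle-only wells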
# Plk1 PBD FP = blocks phosphopeptide binding to human Plk1 polo box domain. P53350. Plk1 PBD phosphopeptide binding, fluorescence polarization. inhibition, %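 (tested at about 20 µM)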. 97,000 compounds, 0.13% hits. AID 693; in the data active means inhibition above about 34%, passing the limit was not always enough
# CYP2C19 inhib = human CYP2C19 inhibition; P33261; CYP2C19 Supersomes, luciferin-H EGE luminescence, 30 min; inhibition, % at 5 µM; 96,000 compounds, 21% hits; AID 778;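 active means CYP2C19 inhibition above a set limit at 5 µM in the primary screen, cut at about 50% in these data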;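 further: plate controls were negative control wells for no effect and 2.5 mM tranylcypromine positive control for full effect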
# An asterisk follows results filed as active; nt = not tested or not shown. The list is not random: actives were taken first. Their share in the collection is about 28%.
SMILES,PLK1 kinase inh,CYP2C19 act,CYP2C9 inh,CYP2C9 act,Plk1 PBD FP,CYP2C19 inhib
CCOC(=O)CN(C(=O)CN1CCC(n2nnc3cc(C)ccc32)CC1)c1ccccc1,-4,0.8,55*,0.4,15,18
CCOC(=O)c1nnn(-c2nn3nnnc3c3ccccc23)c1C,-7,1.1,55*,0.4,23,-11
C=C(C)C(=O)OCCCCCCOc1ccc(C(=O)O)cc1,-12,0.7,35,0.7,5,27
O=C1c2ccccc2C(=O)N1CCc1csc(-c2ccccc2)n1,-7,0,-36,1.4,-11,100*
CC(CC(=O)O)CC(=O)Nc1ccccc1C(=O)O (configuration not stated),-9,1.2,-18,1.2,-7,-18
COc1cccc(C2C3=C(CC(C)(C)CC3=O)Nc3cc4c(cc32)OCO4)c1 (configuration not stated),-5,0.3,93*,0.1,-2,72*
CCNC(=S)N1CCN(C(c2ccccc2)c2ccccc2)CC1,-8,0.6,91*,0.1,19,40
COC(=O)C1CCN(c2nc3ccccc3nc2C(C#N)C(=O)OCC(C)C)CC1 (configuration not stated),-6,0.7,48,0.5,-21,34
CCN1C(=O)c2cccc3c(S(=O)(=O)Nc4ccccn4)ccc1c23,-3,0.8,65*,0.4,13,20
COc1cc(C2Nc3ccc4ncccc4c3C3=C2C(=O)CCC3)cc(OC)c1O (configuration not stated),-11,0.6,83*,0.2,3,40
Cn1c(CNc2cccc(Cl)c2)nnc1SCC(=O)OC1CCCCC1,-6,0.2,81*,0.2,18,79*
CCCn1c(-c2cccs2)nc2nc3ccccc3nc21,-19,0.9,47,0.5,-6,14
COC(=O)c1cccc(Oc2nc(N3CCOCC3)nc(N3CCOCC3)n2)c1,-14,nt,nt,nt,10,nt
O=C(NCC(=O)N(Cc1ccco1)C(C(=O)NC1CCCC1)c1cccnc1)c1ccco1 (configuration not stated),-8,nt,nt,nt,-5,nt
CC1(C)Cc2c(c(-c3ccccc3Cl)[nH]c(=O)c2C#N)CO1,-7,0.1,4,1,0,92*
COc1ccc(NC(=O)C2CCCN(S(=O)(=O)c3cccnc3)C2)cc1 (configuration not stated),-1,0.8,7,0.9,15,24
CCOC(=O)N1CCN(S(=O)(=O)c2ccc(F)cc2)CC1,-13,0.8,15,0.9,2,24
CCOC(=O)C1CCN(c2c(NCCN3CCN(c4ccccc4)CC3)c(=O)c2=O)CC1,5,1,-4,1,-11,-1
Cc1ccc(C)c(C(=O)CC2(O)C(=O)Nc3ccccc32)c1 (configuration not stated),-8,0.8,-4,1,-10,19
O=C1Nc2ccccc2C1(c1ccccc1)c1ccccc1,-9,0.3,74*,0.3,-6,72*
COCCNCCCCOc1c(Cl)cc(C)cc1Br,-2,0.8,-8,1.1,-5,17
CC(C)OC(=O)CC(=O)CSc1nc2c(cc1C#N)CCCCC2,-4,0.3,87*,0.1,14,73*
S=C(Nc1ccccc1)c1ccccn1,-1,1,2,1,-5,2
O=C(CN1C(=O)C2C3C=CC(C3)C2C1=O)Nc1nc2ccccc2[nH]1 (configuration not stated),3,1,7,0.9,10,-2
O=C(CSc1cccc[n+]1[O-])c1cc2ccccc2o1,nt,0.9,-5,1.1,nt,7
SMILES,PLK1 kinase inh,CYP2C19 act,CYP2C9 inh,CYP2C9 act,Plk1 PBD FP,CYP2C19 inhib
COC(=O)c1cc(COC(=O)c2ccc(OC)c(S(=O)(=O)N3CCCC3)c2)oc1C,5,0,97*,0,-17,98*
COc1ccc(N2CCN(CCCNS(=O)(=O)c3ccc4c(c3)oc(=O)n4C)CC2)cc1,-3,1.1,-2,1,-30,-7
CCOC(=O)c1c(N)ssc1=S,-9,0.7,66*,0.3,-14,26
C=CCOCC(O)CS(=O)(=O)Cc1ccc(Cl)cc1 (configuration not stated),-2,0.3,17,0.8,-9,74*
CCCC1(CCC)NC(=O)N(CC(=O)N2CCN(C(=O)c3ccco3)CC2)C1=O,-2,1.1,20,0.8,17,-12
CCc1ccc(OCCNC(=O)c2ccccc2SCc2ccc(F)cc2)cc1,-5,0.5,50*,0.5,16,51*
Cc1cc(S(=O)(=O)Nc2c(C)ccc3nsnc23)ccc1F,7,0.2,51*,0.5,-12,84*
COc1cccc(CNC(=O)C2CCCN(c3nc4ccccc4o3)C2)c1 (configuration not stated),-4,0.7,27,0.7,6,28
O=C(Cc1cccc2ccccc12)N/N=C/c1ccc(Sc2nc3ccccc3s2)o1,-9,0.8,76*,0.2,-36,16
CCOC(=O)C1CCN(C=Nc2cc(C)on2)CC1,-3,1.2,-6,1.1,22,-15
CCC(=NC(C)c1ccccc1)c1c(O)n(C)c(=O)n(C)c1=O (configuration not stated),2,0.3,56*,0.4,32,68*
CCC1=Nc2cc(C(=O)NCCCOC(C)C)ccc2Sc2ccccc21,-1,0.3,60*,0.4,-1,72*
O=C(NCCN1CCN(c2ccccc2)CC1)C1CCN(S(=O)(=O)N2CCOCC2)CC1,56*,1,10,0.9,-9,3
CCCn1nnnc1NCc1ccc(N2CCCC2)cc1,-9,nt,nt,nt,10,nt
O=C(NC1=NCCS1)c1csc2ccccc12,nt,0.6,-12,1.1,nt,44
CCOC(=O)CCP(=O)(O)C(O)c1ccccc1 (configuration not stated),-1,1.1,-4,1,0,-15
O=C(Nc1cccc(C(=O)N2CCN(Cc3ccccc3)CC2)c1)c1ccccc1,-9,0.2,-2,1,-6,83*
CCOc1c(OC)cccc1C1CC(=O)Nc2cc(OC)c(OC)cc21 (configuration not stated),-3,nt,nt,nt,-1,nt
Cn1cc(S(=O)(=O)N2CCN(C(=O)c3ccco3)CC2)c(=O)n(C)c1=O,-11,1.1,-22,1.2,5,-15
CC(=O)NC1CC2CCCC(C1)N2C(=O)Nc1ccc(Cl)c(C(F)(F)F)c1 (configuration not stated),-3,0.4,12,0.9,1,58*
CCn1c(SCC(=O)Nc2ccc(C(=O)OC)cc2)nc2cccnc21,-11,nt,nt,nt,-11,nt
CCOC(=O)N1CCN(C(=O)c2cccc(-n3c(=S)[nH]c4cc(Cl)ccc4c3=O)c2)CC1,-3,1,23,0.8,7,1
CC1CCC/C(=N\NC(=S)NCc2ccccc2)C1 (configuration not stated),-13,0.2,85*,0.1,17,82*
CCOC(=O)c1c(N)sc(C(=O)N2CCCCCC2)c1C,-14,0.2,34,0.7,-16,81*
COc1ccc(N2C(=O)CCC(C(=O)N3CCCCCC3)C2c2ccc(OC)c(OC)c2)cc1 (configuration not stated),0,1.1,-6,1.1,2,-6
